Values joined by “and” are separate entries in the source; they are usually repeats but may differ in a detail not shown here. Equal entries are not always repeated. The campaign covered roughly 5,500 compounds. About 2,000 (36%) were called active. About 18% were inconclusive and are not listed. Cut-off read from the data, not from the text of the source: active = normalized growth mostly below about 0.91 (no sharp cut-off); inconclusive = no clear call, values can overlap the other calls; inactive = mostly above about 0.92. The list shows a part of the results.
Assay: chemical genetic growth profiling, strain panel (AID 1159580);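 note: tested at 20 µM; growth read once vehicle control cultures reached saturation at 30 °C; 1 = growth at the plate median or of vehicle wells; lower values mean less growth of the strain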
Settings: S. cerevisiae deletion strains, growth OD
[1] = locus YDR150W, strain NUM1, stronger effect = lower value
[2] = locus YMR307W, strain GAS1, stronger effect = lower value
[3] = locus YNL128W, strain TEP1, stronger effect = lower value
[4] = locus YNL153C, strain GIM3, stronger effect = lower value
[5] = locus YPL055C, strain LGE1, stronger effect = lower value
[6] = locus YHR030C, strain SLT2, stronger effect = lower value
[7] = locus YHR079C, strain IRE1, stronger effect = lower value
[8] = locus YJL095W, strain BCK1, stronger effect = lower value
[9] = locus YJR066W, strain TOR1, stronger effect = lower value
[10] = locus YLR113W, strain HOG1, stronger effect = lower value
[11] = locus YNL183C, strain NPR1, stronger effect = lower value
[12] = locus YOR231W, strain MKK1, stronger effect = lower value
[13] = locus YPL256C, strain CLN2, stronger effect = lower value

Measured: normalized growth

O=c1[nH]c2cc(Cl)ccc2c(O)c1-c1ccc(Oc2ccccc2)cc1
inactive: locus YAL040C, strain CLN3, stronger effect = lower value 1 | locus YCL061C, strain MRC1 (second series), stronger effect = lower value 0.993 | [1] 0.992 | locus YDR363W, strain ESC2, stronger effect = lower value 1 | locus YER002W, strain NOP16, stronger effect = lower value 1.01 | locus YGR078C, strain PAC10, stronger effect = lower value 1.01 | locus YJR075W, strain HOC1, stronger effect = lower value 0.987 | locus YMR263W, strain SAP30, stronger effect = lower value 0.999 | [2] 0.983 | [3] 1.02 | [4] 1.03 | locus YNL175C, strain NOP13, stronger effect = lower value 1 | locus YNL197C, strain WHI3, stronger effect = lower value 1.01 | locus YNL224C, strain SQS1, stronger effect = lower value 1 | locus YNL322C, strain KRE1, stronger effect = lower value 0.988 | locus YOR083W, strain WHI5 (second series), stronger effect = lower value 0.99 | [5] 1.01

O=C(O)c1cc(O)c2c(c1)[C@@H]([C@@H]1c3cc(C(=O)O)cc(O)c3C(=O)c3c(O[C@H]4O[C@H](CO)[C@@H](O)[C@H](O)[C@H]4O)cccc31)c1cccc(O[C@H]3O[C@H](CO)[C@@H](O)[C@H](O)[C@H]3O)c1C2=O
inactive: [6] 1.09 | [7] 1.08 | [8] 1.02 | [9] 1 | [10] 1.06 | [11] 1.02 | [12] 1.05 | [13] 1.08

O=C(O)c1cc(O)c2c(c1)[C@@H]([C@H]1c3cc(C(=O)O)cc(O)c3C(=O)c3c(O[C@H]4O[C@H](CO)[C@@H](O)[C@H](O)[C@H]4O)cccc31)c1cccc(O[C@H]3O[C@H](CO)[C@@H](O)[C@H](O)[C@H]3O)c1C2=O
inactive: locus YAL013W, strain DEP1, stronger effect = lower value 1.02 | locus YAL021C, strain ccr4, stronger effect = lower value 0.983 | locus YAL026C, strain drs2, stronger effect = lower value 1.01 | locus YAL030W, strain snc1, stronger effect = lower value 1.02 | locus YBL061C, strain skt5, stronger effect = lower value 1.01 | locus YBR009C, strain hhf1, stronger effect = lower value 1.04 | locus YBR021W, strain FUR4, stronger effect = lower value 1.02 | locus YBR023C, strain chs3, stronger effect = lower value 1.02 | locus YBR171W, strain sec66, stronger effect = lower value 1.02 | locus YBR229C, strain ROT2, stronger effect = lower value 1.01 | locus YBR231C, strain swc5, stronger effect = lower value 1.02 | locus YBR279W, strain paf1, stronger effect = lower value 1.01 | locus YCL011C, strain gbp2, stronger effect = lower value 1.02 | locus YCL016C, strain dcc1, stronger effect = lower value 1.02 | locus YCL029C, strain bik1, stronger effect = lower value 1 | locus YCL061C, strain MRC1, stronger effect = lower value 0.987 | locus YCL069W, strain vba3, stronger effect = lower value 1.01 | locus YCR088W, strain abp1, stronger effect = lower value 1.02 | locus YDL005C, strain med2, stronger effect = lower value 1 | locus YDL035C, strain GPR1, stronger effect = lower value 1.02 | locus YDL040C, strain nat1, stronger effect = lower value 1.04 | locus YDL074C, strain BRE1, stronger effect = lower value 1.04 | locus YDL101C, strain DUN1, stronger effect = lower value 1.01 | locus YDL134C, strain PPH21, stronger effect = lower value 1.01 | locus YDL185W, strain tfp1, stronger effect = lower value 1.01 | locus YDL192W, strain arf1, stronger effect = lower value 0.995 | locus YDR001C, strain nth1, stronger effect = lower value 1.04 | locus YDR069C, strain doa4, stronger effect = lower value 1.01 | locus YDR101C, strain arx1, stronger effect = lower value 0.98 | locus YDR137W, strain rgp1, stronger effect = lower value 0.953 | [1] 1.02 | locus YDR159W, strain sac3, stronger effect = lower value 1.02 | locus YDR162C, strain NBP2, stronger effect = lower value 1.02 | locus YDR297W, strain sur2, stronger effect = lower value 1.02 | locus YDR318W, strain mcm21, stronger effect = lower value 1.01 | locus YDR334W, strain swr1, stronger effect = lower value 1.05 | locus YDR335W, strain msn5, stronger effect = lower value 1.02 | locus YDR388W, stronger effect = lower value 1 | locus YDR392W, strain spt3, stronger effect = lower value 0.93 | locus YDR502C, strain sam2, stronger effect = lower value 0.995 | locus YEL003W, strain gim4, stronger effect = lower value 1.02 | locus YEL061C, strain CIN8 (second series), stronger effect = lower value 1.05 | locus YEL061C, strain CIN8, stronger effect = lower value 1.01 | locus YER015W, strain faa2, stronger effect = lower value 1.01 | locus YER016W, strain bim1, stronger effect = lower value 1.02 | locus YER110C, stronger effect = lower value 1 | locus YER155C, strain BEM2 (second series), stronger effect = lower value 1.01 | locus YER155C, strain BEM2, stronger effect = lower value 1.01 | locus YER167W, strain BCK2, stronger effect = lower value 1.01 | locus YFR010W, strain ubp6, stronger effect = lower value 1.02 | locus YGL078C, strain dbp3, stronger effect = lower value 0.993 | locus YGL086W, strain mad1, stronger effect = lower value 1 | locus YGL167C, strain pmr1, stronger effect = lower value 1.03 | locus YGL173C, strain kem1, stronger effect = lower value 1.02 | locus YGL227W, strain vid30, stronger effect = lower value 1.05 | locus YGL240W, strain doc1, stronger effect = lower value 0.989 | locus YGL248W, strain PDE1, stronger effect = lower value 1.02 | locus YGL253W, strain hxk2, stronger effect = lower value 1.02 | locus YGR135W, strain pre9, stronger effect = lower value 1.01 | locus YGR252W, strain gcn5, stronger effect = lower value 0.949 | locus YHR013C, strain ard1, stronger effect = lower value 1.06 | locus YHR027C, strain rpn1, stronger effect = lower value 1.05 | [6] 1.01 and 0.986 | locus YHR079C, strain IRE1 (second series), stronger effect = lower value 1 | [7] 0.981 | locus YHR094C, strain hxt1, stronger effect = lower value 0.999 | locus YHR129C, strain ARP1, stronger effect = lower value 1.01 | locus YHR142W, strain chs7, stronger effect = lower value 1.09 | locus YHR200W, strain rpn10, stronger effect = lower value 0.991 | locus YIL066C, strain RNR3, stronger effect = lower value 1.02 | locus YIL073C, strain SPO22, stronger effect = lower value 1.06 | locus YIL125W, strain kgd1, stronger effect = lower value 1 | locus YIR030C, strain dcg1, stronger effect = lower value 0.999 | locus YJL092W, strain hpr5, stronger effect = lower value 1.01 | [8] 1.03 and 0.978 | locus YJL129C, strain trk1, stronger effect = lower value 1.04 | locus YJL134W, strain LCB3, stronger effect = lower value 1.02 | locus YJL154C, strain vps35, stronger effect = lower value 1.02 | locus YJL164C, strain tpk1, stronger effect = lower value 1 | locus YJL166W, strain qcr8, stronger effect = lower value 0.958 | locus YJL168C, strain set2, stronger effect = lower value 1.02 | locus YJL187C, strain SWE1 (second series), stronger effect = lower value 1.02 | locus YJL187C, strain SWE1, stronger effect = lower value 1.01 | locus YJR043C, strain POL32, stronger effect = lower value 1 | [9] 0.934 | locus YKL009W, strain mrt4, stronger effect = lower value 1.11 | locus YKL068W, stronger effect = lower value 1.01 | locus YKL085W, strain MDH1 (second series), stronger effect = lower value 1.03 | locus YKL085W, strain MDH1, stronger effect = lower value 1.03 | locus YKL160W, strain elf1, stronger effect = lower value 0.993 | locus YKR001C, strain vps1, stronger effect = lower value 1.02 | locus YKR026C, strain gcn3, stronger effect = lower value 1.02 | locus YLL001W, strain dnm1, stronger effect = lower value 1.02 | locus YLL026W, stronger effect = lower value 1.02 | locus YLL041C, strain sdh2, stronger effect = lower value 1.01 | locus YLR027C, strain aat2, stronger effect = lower value 1.02 | locus YLR039C, strain RIC1, stronger effect = lower value 1.03 | locus YLR058C, strain SHM2, stronger effect = lower value 1.01 | locus YLR102C, strain apc9, stronger effect = lower value 1 | [10] 1.01 | locus YLR221C, strain rsa3, stronger effect = lower value 0.986 | locus YLR258W, strain gsy2, stronger effect = lower value 0.99 | locus YLR262C, strain YPT6 (second series), stronger effect = lower value 0.979 | locus YLR262C, strain YPT6, stronger effect = lower value 1.1 | locus YLR268W, strain sec22, stronger effect = lower value 0.998 | locus YLR320W, strain mms22, stronger effect = lower value 1.03 | locus YLR330W, strain CHS5, stronger effect = lower value 1.01 | locus YLR342W, strain FKS1 (second series), stronger effect = lower value 0.985 | locus YLR342W, strain FKS1, stronger effect = lower value 1.04 | locus YLR370C, strain arc18, stronger effect = lower value 1 | locus YLR371W, strain rom2, stronger effect = lower value 0.999 | locus YLR384C, strain iki3, stronger effect = lower value 1.02 | locus YLR418C, strain cdc73, stronger effect = lower value 0.993 | locus YML016C, strain PPZ1, stronger effect = lower value 1.01 | locus YML032C, strain rad52, stronger effect = lower value 0.998 | locus YML120C, strain ndi1, stronger effect = lower value 1.01 | locus YML124C, strain tub3, stronger effect = lower value 0.997 | locus YMR058W, strain fet3, stronger effect = lower value 1.03 | locus YMR078C, strain ctf18, stronger effect = lower value 1 | locus YMR125W, strain sto1, stronger effect = lower value 1.02 | locus YMR129W, stronger effect = lower value 1.04 | locus YMR205C, strain PFK2, stronger effect = lower value 0.958 | locus YMR223W, strain ubp8, stronger effect = lower value 0.997 | locus YMR231W, strain pep5, stronger effect = lower value 1.01 | [2] 1 | locus YNL067W, strain RPL9B, stronger effect = lower value 1.01 | locus YNL071W, strain lat1, stronger effect = lower value 1.03 | [3] 1.05 | [4] 1 | [11] 0.937 | locus YNL209W, strain ssb2, stronger effect = lower value 1.01 | locus YNL233W, strain BNI4, stronger effect = lower value 1.01 | locus YNL248C, strain rpa49, stronger effect = lower value 1 | locus YNL250W, strain rad50, stronger effect = lower value 1.02 | locus YNL271C, strain bni1, stronger effect = lower value 1 | locus YNL298W, strain CLA4, stronger effect = lower value 0.993 | locus YNL307C, strain MCK1, stronger effect = lower value 1.01 | locus YNL322C, strain KRE1 (second series), stronger effect = lower value 1.02 | locus YNR049C, strain mso1, stronger effect = lower value 1.05 | locus YNR052C, strain pop2, stronger effect = lower value 0.978 | locus YOL006C, strain TOP1, stronger effect = lower value 1.04 | locus YOL012C, strain htz1 0.926 | locus YOL147C, strain pex11, stronger effect = lower value 1 | locus YOR001W, strain rrp6, stronger effect = lower value 1.04 | locus YOR061W, strain CKA2, stronger effect = lower value 1.02 | locus YOR069W, strain VPS5, stronger effect = lower value 1.02 | locus YOR083W, strain WHI5, stronger effect = lower value 0.957 | locus YOR106W, strain vam3, stronger effect = lower value 0.979 | locus YOR136W, strain idh2, stronger effect = lower value 1.01 | locus YOR144C, strain elg1, stronger effect = lower value 1.01 | locus YOR184W, strain ser1, stronger effect = lower value 1.02 | [12] 0.988 | locus YOR265W, strain rbl2, stronger effect = lower value 1.01 | locus YOR270C, strain vph1, stronger effect = lower value 1.05 | locus YOR290C, strain snf2, stronger effect = lower value 0.997 | locus YOR316C, strain cot1, stronger effect = lower value 1 | locus YPL051W, strain arl3, stronger effect = lower value 0.995 | [5] 1.01 | locus YPL078C, strain atp4, stronger effect = lower value 0.979 | locus YPL106C, strain sse1, stronger effect = lower value 0.977 | locus YPL240C, strain hsp82, stronger effect = lower value 0.993 | locus YPL241C, strain CIN2, stronger effect = lower value 1.02 | [13] 1.03 | locus YPR119W, strain clb2, stronger effect = lower value 1 | locus YPR141C, strain kar3, stronger effect = lower value 1 | locus YPR163C, strain tif3, stronger effect = lower value 1.01 | locus YPR167C, strain met16, stronger effect = lower value 0.99 | strain wtn01, stronger effect = lower value 1.01
active: locus YDR195W, strain ref2 1.17 [resistant] | locus YEL037C, strain rad23, stronger effect = lower value 1.09 [resistant] | locus YJL095W, strain BCK1 (second series), stronger effect = lower value 1.12 [resistant] | locus YLR357W, strain rsc2, stronger effect = lower value 1.28 [resistant] | locus YOR070C, strain gyp1, stronger effect = lower value 1.08 [resistant] | locus YOR080W, strain dia2, stronger effect = lower value 1.13 [resistant]

Reference: PubChem BioAssay AID1159580 (chemical genetic matrix, 2015)
